{"source": "PubChem BioAssay (Tox21)", "note": "Records with an inconclusive call do not appear. Active and inactive are the calls of the source. Calls follow the shape of the dose curve; as a rule, active = well fitted cell-killing curve with a large enough effect in the repeat runs (not every such curve was filed as active); inconclusive = weak or mixed curves, or effect the other way; inactive = no such curve, though single readings can be large or run the other way. % is scaled to controls: 0 for no effect and ±100 for the full control effect.", "data": [{"assay": "qHTS assay to identify small molecule antagonists of the farnesoid-X-receptor (FXR) signaling pathway - cell viability counter screen (AID 743221); also: nearly all actives have a fitted effect of over 50% in size", "conditions": "FXR-bla HEK293T viability, CellTiter-Glo luminescence, 16 h; series mostly up to 62.6 µM; activity change, negative = cytotoxicity: at the top concentration", "method_in_brief": "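Cytotoxicity is taken from ATP luminescence (CellTiter-Glo, 30 min, room temperature) in FXR-bla HEK 293T cells previously incubated 16 h at 37 C with compound and chenodeoxycholic acid at 50 uM final.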", "values": [{"smiles": "C=C[C@@H](C)CCC=C(C)C", "activity change, negative = cytotoxicity": "22.1% (inactive)"}, {"smiles": "CCC(=O)c1ccc(O)cc1", "activity change, negative = cytotoxicity": "5.85% (inactive)"}, {"smiles": "CN[C@@H]1[C@@H](O)[C@@H](O[C@@H]2[C@H](O)[C@H](O[C@H]3OC(CN)=CC[C@H]3N)[C@@H](N)C[C@H]2N)OCC1(C)O", "note": "(stereo partly drawn)", "activity change, negative = cytotoxicity": "13% (inactive)"}, {"smiles": "CCc1nccnc1C", "activity change, negative = cytotoxicity": "3.91% (inactive)"}, {"smiles": "CCCCOC(=O)C(=O)OCCCC", "activity change, negative = cytotoxicity": "12.5% (inactive)"}, {"smiles": "CC(C)COC(=O)CCCCC(=O)OCC(C)C", "activity change, negative = cytotoxicity": "-5.26% (inactive)"}, {"smiles": "Cc1cc(O)c2c(c1)C(=O)c1cccc(O)c1C2=O", "activity change, negative = cytotoxicity": "3.74% (inactive)"}, {"smiles": "O=CN1CCOCC1", "activity change, negative = cytotoxicity": "9% (inactive)"}, {"smiles": "OCCCCCCCl", "activity change, negative = cytotoxicity": "14.2% [at 81.1 µM] (inactive)"}, {"smiles": "C[C@H](CCC(=O)NCC(=O)O)[C@H]1CC[C@H]2[C@@H]3[C@H](O)C[C@@H]4C[C@H](O)CC[C@]4(C)[C@H]3C[C@H](O)[C@]12C", "activity change, negative = cytotoxicity": "11.8% (inactive)"}, {"smiles": "O=C1NC2NC(=O)NC2N1", "note": "(stereo not drawn)", "activity change, negative = cytotoxicity": "0.538% (inactive)"}, {"smiles": "CCOC(=O)CCc1ccccc1", "activity change, negative = cytotoxicity": "5.4% (inactive)"}, {"smiles": "Cc1ccccc1OCC1CO1", "note": "(stereo not drawn)", "activity change, negative = cytotoxicity": "-0.643% [at 81.1 µM] (inactive)"}, {"smiles": "O=c1[nH]c(=O)c2[nH]c(=O)[nH]c2[nH]1", "activity change, negative = cytotoxicity": "0.395% [at 13.2 µM] (inactive)"}, {"smiles": "Cc1cccc(Nc2ccncc2S(=O)(=O)NC(=O)NC(C)C)c1", "activity change, negative = cytotoxicity": "0.893% (inactive)"}, {"smiles": "OC(CCN1CCCCC1)(c1ccccc1)c1ccccc1", "activity change, negative = cytotoxicity": "-0.173% (inactive)"}, {"smiles": "NS(=O)(=O)c1cc2c(cc1Cl)NC(CC1CCCC1)NS2(=O)=O", "note": "(stereo not drawn)", "activity change, negative = cytotoxicity": "5.95% (inactive)"}, {"smiles": "COc1cccc2sc(N)nc12", "activity change, negative = cytotoxicity": "-14.5% [at 81.1 µM] (inactive)"}, {"smiles": "CN(C)CCCNCCC#N", "activity change, negative = cytotoxicity": "-2% (inactive)"}, {"smiles": "CCC(O)C(C)(C)C", "note": "(stereo not drawn)", "activity change, negative = cytotoxicity": "16.3% [at 81.1 µM] (inactive)"}, {"smiles": "C=CCOC(=O)c1ccc(C(=O)OCC=C)c(C(=O)OCC=C)c1", "activity change, negative = cytotoxicity": "6.46% (inactive)"}, {"smiles": "C=C(C)[C@@H]1CC[C@@H](C)C[C@@H]1O", "activity change, negative = cytotoxicity": "-9.97% (inactive)"}, {"smiles": "Nc1ccc(/C=C/c2ccc(N)cc2S(=O)(=O)O)c(S(=O)(=O)O)c1", "activity change, negative = cytotoxicity": "5.38% [at 0.55 µM] (inactive)"}]}]}
